# About 3,700 (7%) of roughly 53,000 sequences were called active. Shown is part of a subset that was picked to be rich in actives. Values without a mark were called inactive.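 How the source made its calls: active means gene knockdowns whose robust z-score for IL-1 alpha signal is at least 2 or at most -2, so actives lie on both sides; inactive means the rest.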
# Assay: Components of the Cytosolic LPS Sensing Pathway: Gene Identification via Genome-wide siRNA Screen;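 further: robust z of the log signal after scaling to non-targeting control siRNA wells of the plate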
# Settings: RAW264.7 macrophages, IL-1a HTRF, actives lie on both sides, screened at 100 nM (by protocol), cells primed 5 h with Pam3CSK4 first
# Procedure, shortened: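 Cells (RAW264.7, 1×10^4 per well) were transfected with siRNA at 100 nM and cultured 48h at 37 degrees C. Pam3CSK4 was added for 5 hours; LipidA transfection followed for 24 hour. IL-1a was then measured by HTRF.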
row,Sequence,z-score
1,CCUGGUACAUCUCUGUUACTT against Olfr449,1.53
2,GGAAGAUACGUGCAAAAUGTT against Rbms2,-0.562
3,GGCUGAACAGGCAUGAUCATT against Rpap1,-3 (active)
4,CCAAGAAAGACAGUAACUATT against 4930432K21Rik,-0.986
5,GCCUGUCUGCCUUUGCUUCTT against H4c9,2.47 (active)
6,GCUUUCCUAGACAAUCUAUTT against Arhgap19,0.0654
7,CGACCUGACUUUUCUUAGGTT against Dynlrb2,0.855
8,GGACGUGACAGACAUUAUUTT against Htr5b,-2.81 (active)
9,GGCAUCUCUUUGCUUGAAUTT against Lalba,-0.86
10,GGGAGAUGUCUUACACAUGTT against Fkbp2,1.12
11,GCCACAUGGUUAAUAAGAGTT against Postn,-1.5
12,GGAUUCUGUGCUUUCCUGGTT against Pomt2,-0.77
13,GGACAGAAUUGAAAUGCCUTT against Ropn1l,-2.08 (active)
14,GGCAGAAGAAGAGUUCAACTT against Atp6v1e1,-1.1
15,GGGACUCUUCACUUGAAAUTT against Ccl3,-3.8e-05
16,GCUUAAGGGAUAACAUAUUTT against Svs2,-0.756
17,GGUGAAGGUGCCUUCCAAATT against Il27ra,2.91 (active)
18,GGAACUGGAGAUGCACAGCTT against Mtcl1,1.2
19,GGAAGAGGCUAUUGCAUCGTT against Atrnl1,-0.768
20,GCACAUUUUAGCCUAAUGGTT against Tpm3,-0.785
21,GCUAAGAUUCCUUCCAGUATT against Adm2,0.98
22,GGGUUCAAAACUAUGGAUATT against Stk26,0.575

row,Sequence,z-score
1,GGCCAGAAAGGCAGCAAAGTT against Msgn1,-1.03
2,GGAGGGAAGCGAGAGUUUUTT against Emilin2,2.25 (active)
3,GGGACAAUCAACACAAAAUTT against Ythdf3,0.172
4,GCAUCCUUCUGAGUUGAUGTT against Tollip,-1.02
5,GCGUGCUGGUUUUCUGAUUTT against Sbno2,0.333
6,GCAUCGUUUGUGAGAAUUUTT against Perp,-0.61
7,GGUUUUGCCUCCCAUAGUATT against Ssty1,0.112
8,GGCCCUAAUUUCAGUAAUATT against Pigv,0.568
9,GGAAAAAAGCCUCAUCGGATT against Wdr63,0.676
10,GCUAGGUCAGGGAGUUUUATT against Exosc2,3.33 (active)
11,GGGCCUGCUCUCUUUUCUGTT against Mfsd14b,1.18
12,GGUUUGUGACAUUAUCUGCTT against Wrnip1,2.36 (active)
13,GGAGCUCAUAGACCAGCUUTT against Necab3,0.371
14,GGGAAAAAUGGACUAGCAUTT against Ahctf1,0.888
15,AGUGAAGAAAUGUUUGACATT against Raet1b,-1.08
16,GGAUCCUCUCAUUAAGAAATT against Gabra1,-1.15
17,GGCUAGCAGGAUCAGCAUCTT against Rnf212,0.617
18,GGCAACAAAUCAAAGCAGCTT against Anxa7,1.4
19,GGAUACUUUAUGGUAUUUCTT against 9130023H24Rik,1.45
20,GGAAUCCUCGGCAGAUAAATT against Rpl24,2.31 (active)
21,UAUCACAGACAUGAAAGAATT against Lst1,0.105
22,CCUCACAAAUAUACAGUUCTT against Pira2,0.519

row,Sequence,z-score
1,GCUCAAUGUGACAGUGGUGTT against Elane,0.38
2,GGUCCAAGAAGACAAUGCUTT against Cga,-0.102
3,GGUUCCAUAGCAGACAAAATT against Mrpl24,0.513
4,GCCAGUUGUGACAAAACUATT against Abca1,-1.22
5,GGUGGUUGAAGAAAUGGCUTT against Timm8a1,-0.364
6,GGCAGUCACUGGCUAAAUGTT against Ugt2a1,2.13 (active)
7,GGACAUCAGUUGUCCUAGCTT against Ano6,-0.285
8,GGGAGCUACGUUCAGAAGUTT against Gckr,1.63
9,GCUGUGGAGAAGUGCUACUTT against Lce1b,-0.907
10,GCGAUACAACUCUUAUGACTT against Dennd5b,-0.521
11,GUAUAGUGUAUCUCAUCAUTT against Olfr1107,1.56
12,GAUGCACACGUGGGAAGACTT against Cdpf1,2.25 (active)
13,GCUAUGGGAUAUGAGCUGATT against Antkmt,-0.75
14,GGCCAAGAAAAACUACUAUTT against Kcnk5,-0.706
15,GGGCAUGAGAAAUCCACAGTT against Rhox9,-1.23
16,GCACCAUUUUGAUCGUCAUTT against Olfr519,0.341
17,GGUAAAGGGUUCUUGGACATT against Eps15l1,-0.156
18,GCAGAAGUAUUACUGGAUGTT against Olfr572,0.841
19,GGAAAGAGAACAUAAAAGATT against Pla2g4a,-0.995
20,GCCAUUGCUAUCCAUCGUGTT against Ddx39b,-2.57 (active)
21,GGCAUUUACUUACUGUUCATT against Slc39a10,-0.331
22,GGAUUAGGAAAGAGAGAACTT against 4930519G04Rik,-1.43

row,Sequence,z-score
1,GGGAAUUUCAGGCUAUAUUTT against Taf2,1.13
2,CCCAUGGAAUGAAAACAACTT against Gm4894,2.58 (active)
3,CCUCAAUUGGAUAAAGAAGTT against Gzma,1.7
4,GGAGUGCGGACGAUAAUACTT against Ppp1r3f,-1.97
5,GGGUGAAAAAGGAAUAAAGTT against Col7a1,0.344
6,GGUGAAGACAGAAUUUCCGTT against 1700128F08Rik,-1.01
7,GCUGUAAUUCCUAAGUUAUTT against Ubxn6,0.268
8,GGAACUUGACAAAGUCUACTT against Panx1,1.2
9,GGCUCUUGUCACAUGAUCATT against Jagn1,-1.77
10,GGACGUGCUUACAUUGUACTT against Pcdhb9,-0.212
11,GCAAUCUGUCCUUCUGUGATT against Olfr1133,-0.818
12,GGCUCCUAGUGAUUAAAAGTT against 4930578I06Rik,0.0788
13,GGAACAAAGACUUCAAAGATT against Olfr323,-0.249
14,GGAAUAAAGAAUGGUAUACTT against Zfp280d,-0.0544
15,GCCAUUAAUGUACCAGGUUTT against Olfr894,-0.202
16,GGUGUUUUGUGAAUUGAAATT against Leprotl1,-1.05
17,GGAUGAUAUGGCAUACUUUTT against Fam221a,0.803
18,GCGAGGAGAGUGUGUUUUCTT against Bop1,2.08 (active)
19,GCGGCUACUCAUAUAAGUCTT against Trappc8,-0.5
20,GCUAUUAAUAUCCUGGUCCTT against Slc7a2,-0.543
21,GCAUAGCAAUGAAAAUCUATT against Lrit2,1.06
22,GGUGGACCUGCACUUUACCTT against Fam135b,0.67

row,Sequence,z-score
1,GGAGGAUUCAUGCUUUGUUTT against Morc2b,0.238
2,AGCUGACUGUAAAAAAACCTT against Fuom,0.19
3,GGAUCACCCAUACAGGAACTT against Pla2g2f,-2.1 (active)
4,CCGACCAUCUGUGGAAAUATT against Samd5,0.227
5,GGAUCUAGGAGCUGAUUAUTT against Mecr,-1.18
6,GAGCAAUAAGCUAGGGUGATT against Olfr1428,0.239
7,GCUACUCCAUUUACAUCUATT against H2bc1,-0.122
8,GGAUCAUGGAUAUACCACCTT against Smarcb1,-1.72
9,ACCAGCACGACAGAUGCUATT against Pla2g12a,3.15 (active)
10,CGAUCACCAUGAUGAAUUCTT against Bex3,-0.128
11,GGAACAAGAGAAUGAUGAATT against Col5a2,0.343
12,GGAAAUCUACGAUUUCUAATT against Cyria,2.55 (active)
13,GGGAACAAGGAACUCAAAGTT against Cadm1,1.69
14,GGAGAUCACUAUGUUCUGATT against Ivd,1.46
15,GGUUACGAAGAUUAAUGUGTT against Crk,1.27
16,GAAAUGCAAGACUCUGCACTT against 1700020L24Rik,-2.66 (active)
17,GGACCUGAGAGACUCUUUGTT against Ip6k2,-3 (active)
18,GCUGGAGAUCAUCCUUCAGTT against Rph3al,0.742
19,GCCAUCUUCGGUCAACUCUTT against Olfr969,-2.87 (active)
20,GGCUGCACAAAACGAGAUCTT against Tcirg1,-0.0738

# From PubChem BioAssay AID1508600 (Functional Genomics Laboratory (NCATS/FGL), 2020)
